Source: PubChem BioAssay
This is a sample that favours compounds with a hit; in the whole collection about 3% have one here.
Sm TGR inh – blocks Schistosoma mansoni thioredoxin glutathione reductase; purified TGR, DTNB reduction, TNB absorbance 405 nm; Potency, µM (titrated, usually from 114 µM), usual class: inhibitors; Q962Y6; 360,000 tested, 3% active; further: nearly all actives have a fitted effect of over 60% in size
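Kinetic colorimetric format: TGR-catalysed, NADPH-driven DTNB reduction monitored via TNB absorbance. Enzyme dispensed at 20 nM; compound exposure 15 min at room temperature before reaction start.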
RE007 growth inh – less growth of the S. pombe RE007 Vpr strain; S. pombe RE007 Vpr strain, BacTiter-Glo ATP luminescence, 24 h; Potency, µM (doses to about 92.2 µM), actives largely listed as inhibitors; 360,000 tested, 0.21% active; active means well fitted falling curve with a large enough effect; inconclusive means small, poorly fitted or top-dose-only effect; inactive means no such curve, though single readings can be large or run the other way; further: nearly all actives have a fitted effect of over 50% in size
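Fission yeast strain RE007, carrying one chromosomally integrated HIV-1 vpr copy, was seeded at OD 0.01 in PMG+AL medium with 23 nL pinned compound. After 24 h at 30 °C and 99% humidity, viability was read by BacTiter-Glo luminescence.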
Tb PYK inh – inhibitors of Trypanosoma brucei pyruvate kinase; 410,000 tested, 0.12% active; Potency, µM (series often up to 76.8 µM), hits mostly inhibitors; AID 624173; TbPYK enzyme, Kinase-Glo Plus ATP luminescence, 45 min; Q57TT1; further: nearly all actives have a fitted effect of over 50% in size
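In this concentration-response screen, enzyme-free wells defined baseline while DMSO plates tracked drift. Each reaction combined TbPYK, substrate, compound and 130 uM ADP for 45 min at room temperature. Kinase-Glo Plus luminescence gave the signal.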
LmPK inh – blocks Leishmania mexicana pyruvate kinase activity; 290,000 tested, 0.37% active; Potency, µM (highest dose often 57.5 µM), hits mostly inhibitors; Q27686; AID 1721; purified LmPK, Kinase-Glo ATP luminescence, 1 h
Target sequence (Q27686 whole entry, looked up): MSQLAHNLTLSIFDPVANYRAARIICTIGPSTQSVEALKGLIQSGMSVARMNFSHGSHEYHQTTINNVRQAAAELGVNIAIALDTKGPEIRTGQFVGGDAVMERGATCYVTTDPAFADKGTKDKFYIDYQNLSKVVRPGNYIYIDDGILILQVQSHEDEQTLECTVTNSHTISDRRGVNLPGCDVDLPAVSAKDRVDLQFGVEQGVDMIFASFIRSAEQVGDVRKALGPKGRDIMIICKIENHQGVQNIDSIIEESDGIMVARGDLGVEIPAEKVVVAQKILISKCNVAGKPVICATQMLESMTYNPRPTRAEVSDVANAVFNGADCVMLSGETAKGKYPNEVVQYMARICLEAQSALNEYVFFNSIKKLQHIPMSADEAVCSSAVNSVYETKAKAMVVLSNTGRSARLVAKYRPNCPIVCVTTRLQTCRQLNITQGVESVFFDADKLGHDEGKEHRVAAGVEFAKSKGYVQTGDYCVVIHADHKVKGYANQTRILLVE
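Pyruvate kinase activity monitored as ATP production (luciferase luminescence). Conditions: 0.1 nM enzyme, 0.5 mM PEP, 0.1 mM ADP, 1 h, RT; normalized against uninhibited and no-enzyme wells.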
A number is an active result; [ ] = another dose, or the depositor's remark. Unless noted, the call rests on the fitted dose curve; in most records, active means well fitted curve in the direction sought with a large enough effect; inconclusive means small, poorly fitted or top-dose-only effect, or another doubt; inactive means no such curve, though single readings can be large; an effect the other way counts as inactive or inconclusive.

Screening O=C(NCC(c1ccco1)S(=O)(=O)c1ccc(Cl)cc1)c1ccc(C(F)(F)F)cc1 (stereo not given) returned Sm TGR inh 0.891µM and Tb PYK inh inactive.
`Cc1ccc(-c2nc(-c3ccccn3)no2)cc1` gave Sm TGR inh inactive, RE007 growth inh 16µM, Tb PYK inh inconclusive and LmPK inh 2.8µM.
CCOC(=O)[C@@](C)(N)Cc1ccc(O)c(O)c1 was read as Tb PYK inh inactive.
Screening CC(=O)Nc1ccc(S(=O)(=O)/N=C2/NC(=O)/C(=C\c3ccco3)S2)cc1 returned Sm TGR inh 14µM, RE007 growth inh inactive, Tb PYK inh inactive and LmPK inh inactive.
`COCCN1CCn2c(nc3cc(NC(=O)NC4CCCCC4)ccc32)C1` gave Sm TGR inh 8.9µM, RE007 growth inh inactive, Tb PYK inh inactive and LmPK inh inactive.
Cc1cc(O)c(C(c2ccccc2)N2CCN(c3ccccc3)CC2)c(=O)n1Cc1ccco1 (stereo not given) was read as Sm TGR inh 3.16µM and Tb PYK inh inactive.
For Cc1ccccc1NC(=O)C1CC(=O)n2ncnc2N1 (stereo not given) the results were Sm TGR inh 35µM, RE007 growth inh inactive, Tb PYK inh inactive and LmPK inh inactive.
For CCOC(=O)N1CCc2c(sc(NCc3sccc3C)c2C(=O)Nc2cc(OC)ccc2OC)C1 the results were Sm TGR inh inactive and Tb PYK inh inconclusive.
For Cc1ccc(CN(C)C(=O)c2ccccc2Oc2ccccc2)o1 the results were Sm TGR inh 7.94µM, RE007 growth inh inactive, Tb PYK inh inconclusive and LmPK inh inactive.
For Cc1ccc(C(=O)[C@H](C)CN2CCCCC2)cc1 the results were Tb PYK inh inactive.
`CC(c1ccccc1)N1CCN(C(=O)CCl)CC1` (stereo not given) gave Sm TGR inh 45µM, RE007 growth inh inactive, Tb PYK inh inactive and LmPK inh inactive.
`CC(C)CCNC(=O)C1(C)CCN1Cc1ccc(-c2ccccn2)cc1` (stereo not given) gave RE007 growth inh inactive and Tb PYK inh inactive.
Cc1ccc(C(=O)Oc2oc(-c3ccccc3)nc2C=Nc2ccc(N(C)C)cc2)cc1 was read as Sm TGR inh inconclusive, RE007 growth inh inactive, Tb PYK inh inactive and LmPK inh inactive.
For COC(=O)N1CCC2(CC1)CCN(c1cccc(-c3ccccc3)c1)CC2 the results were Tb PYK inh inactive.
CCOC(=O)c1ccc(NC2SC(=O)N(Cc3cccc(C(=O)O)c3)C2=O)cc1 (stereo not given) was read as Sm TGR inh inactive and Tb PYK inh inconclusive.
For O=C(c1cc2cc(Cl)ccc2[nH]1)N1CCN(C(=O)c2ccco2)CC1 the results were Sm TGR inh 16µM, RE007 growth inh inactive, Tb PYK inh inactive and LmPK inh inactive.
For C[C@@H]1[C@@H](Sc2ccccc2)CC(=O)O[C@@H]1c1ccc(-c2ccccc2)cc1 the results were RE007 growth inh inactive and Tb PYK inh inactive.
Screening Cn1c(=O)n(-c2ccc(C(C)(C)C#N)cc2)c2c3cc(-c4cnc5ccccc5c4)ccc3ncc21 returned Tb PYK inh inactive.
`COCCCNC(=O)CS(=O)Cc1nc(-c2ccccc2C)oc1C` (stereo not given) gave Sm TGR inh 39.8µM, RE007 growth inh inactive, Tb PYK inh inactive and LmPK inh inactive.
COC(CN(C(=O)CCl)C(C(=O)NC1CCCCC1)c1ccccc1C)OC (stereo not given) was read as Sm TGR inh 7.1µM, RE007 growth inh inactive, Tb PYK inh inactive and LmPK inh inactive.
